Reference: PubChem BioAssay AID720504 (National Center for Advancing Translational Sciences (NCATS), 2013)
Hit rate of the full screen: of about 360,000 compounds, about 10,000 (2.8%) were called active. About 4% were inconclusive and are not listed. The call rests on the fitted dose curve; in most records, active means well fitted inhibition curve with a large enough effect; inconclusive means small, poorly fitted or top-dose-only effect; inactive means flat fitted curve, though single readings scatter. Only a selection was taken, and actives are over-represented in it overall.

target: Serine/threonine-protein kinase PLK1 (Homo sapiens) (UniProt P53350); assay: qHTS for Inhibitors of PLK1-PDB (polo-like kinase 1 - polo-box domain): Primary Screen; details: Plk1 PBD binding of FITC phosphopeptide, fluorescence polarization; further: nearly all actives have a fitted effect of over 65% in size; on Max response, negative = inhibition: series mostly up to about 57 µM
Sequence (P53350 whole entry, looked up, the tested form may be a part): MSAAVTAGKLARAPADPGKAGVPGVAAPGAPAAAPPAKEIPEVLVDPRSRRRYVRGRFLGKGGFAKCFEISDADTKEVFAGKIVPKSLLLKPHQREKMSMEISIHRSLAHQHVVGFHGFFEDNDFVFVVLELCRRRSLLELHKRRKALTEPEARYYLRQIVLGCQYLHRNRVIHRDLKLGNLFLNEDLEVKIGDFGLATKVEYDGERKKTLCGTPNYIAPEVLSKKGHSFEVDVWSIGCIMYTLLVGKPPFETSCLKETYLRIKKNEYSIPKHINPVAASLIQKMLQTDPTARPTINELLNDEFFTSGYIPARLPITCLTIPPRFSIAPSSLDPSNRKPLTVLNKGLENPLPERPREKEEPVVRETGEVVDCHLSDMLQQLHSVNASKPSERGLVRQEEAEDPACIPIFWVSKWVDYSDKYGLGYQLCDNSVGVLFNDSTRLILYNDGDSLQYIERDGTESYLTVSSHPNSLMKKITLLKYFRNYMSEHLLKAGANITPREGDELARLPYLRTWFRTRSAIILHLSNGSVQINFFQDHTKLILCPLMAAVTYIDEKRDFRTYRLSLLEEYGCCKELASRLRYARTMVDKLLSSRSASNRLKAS
On the % scale 0 is the no-effect control and ±100 the full control effect; potency means the concentration at half of the fitted maximal effect.

Max response, negative = inhibition, inactive:
CCc1nc2c(=O)[nH]cnc2o1 -1.77%
CCCn1c(SCC(=O)Nc2c(C)cccc2C)nnc1C(C)C -7.66%
O=C(NCCN1CCOCC1)/C(=C/c1ccc(F)cc1)NC(=O)c1ccccc1 -12.8%
COc1ccc(C(=O)C(OP(=O)(OC)OC)c2ccccc2OC)cc1 (centres undefined) -7.71%
CN(C)C(CNC(=O)c1cccc(S(=O)(=O)N2CCc3ccccc3C2)c1)c1ccccc1 (centres undefined) -5.08%
O=C(CCCN1C(=O)C(c2ccccc2)Oc2cccnc21)Nc1ccccc1Br (centres undefined) 3.26%
C[C@@H]1CN([C@@H](C)CO)C(=O)CCCn2nncc2CO[C@H]1CN(C)Cc1ccc(C(F)(F)F)cc1 -1.98%
CCCOc1ccc(F)cc1-c1cc(C(=O)NCc2ccc(F)cc2)[nH]n1 -11.9%
CC(=O)c1ccc(-c2cnc3c(NC=O)cc(-c4cccc(NS(C)(=O)=O)c4)cn23)cc1 2.12%
COc1ccc(CCNC(=O)CN(c2ccccc2)S(=O)(=O)c2ccccc2)cc1 -1.56%
NCCCCC(C(=O)O)N(C(=O)OCc1ccccc1)C(=O)OCc1ccccc1 (centres undefined) -19.2%
C[C@H](CO)N1C[C@H](C)[C@@H](CN(C)S(=O)(=O)c2ccc(F)cc2)OCc2cnnn2CCCC1=O -19.3%
COc1ccc(CN2C[C@H]3CON(C)[C@H]3C[C@H]2c2ccc(-c3cccc(F)c3)cc2)cc1 5.3%
CCCCN(C=O)c1c(CC)nc2c(OCCC3CCCCC3)cccn12 -1.3%
C/C(Cn1nnc2ccccc21)=N\OC(=O)c1cc(F)c(F)cc1Cl -15%
Cc1cc2oc(=O)cc(CN(C)Cc3ccccc3)c2cc1Cl -6.49%
CC/S(CC1CC1(Cl)Cl)=N\S(=O)(=O)c1ccc(C)cc1 (centres undefined) -0.46%
CCOC(=O)c1cc2cc(OC)ccc2n1C1CCN(C)CC1 -4.75%
CCN1CCCC1CNC(=O)c1ccc2c(c1)NC(=O)/C(=C\c1ccccc1F)S2 (centres undefined) 0.0941%
Cc1ccc2nc(SCc3nnc(-c4ccccc4[N+](=O)[O-])o3)c(C#N)cc2c1 -9%
S=c1[nH]nc(-c2cccs2)n1/N=C/c1cn(-c2ccccc2)nc1-c1ccc(Cl)cc1 -14.4%
CC(NC(=O)c1ccco1)C(=O)Nc1nc(-c2ccccn2)cs1 (centres undefined) -15.6%
CCn1c(SCC(=O)N/N=C/c2ccccc2OCC(=O)O)nnc1-c1ccc(C(C)(C)C)cc1 5.13%
Cc1onc(C(=O)NN)c1C(=O)N1CCN(C(c2ccccc2)c2ccccc2)CC1 1.96%
O=C(COc1ccc(S(=O)(=O)Nc2cccc(C(F)(F)F)c2)cc1)N1CCOCC1 -3.59%
CCC(c1nnnn1-c1ccc2c(c1)OCCO2)N1CCN(c2ccc(C(F)(F)F)cn2)CC1 (centres undefined) 3.69%
COC(=O)c1c(C)[nH]c(C)c1-c1ccc([N+](=O)[O-])cc1 -17.8%
CC(=O)c1cccc(-c2cnc3c(NC=O)cc(-c4ccc(N5CCN(C)CC5)cc4)cn23)c1 2.15%
CC1(C(=O)NCc2ccccc2)CSCC(=O)N1CCCN1CCOCC1 (centres undefined) 6.34%
COc1ccccc1-n1c(SCC(=O)Nc2ccc(Cl)cc2)nc(O)c(Cc2ccccc2)c1=O -10.5%
CCCN1CCN(CCCNC(=O)CN2C(=O)COc3ccccc32)CC1 -2.49%
OC[C@@H]1CN(C2CCCC2)C[C@H](n2cnc3c(NC4CCC4)ncnc32)O1 -3.48%
Nc1nc(CSc2nnnn2-c2ccccc2)nc(Nc2ccccc2)n1 0.127%
COc1cc(/C=N/NC(=S)Nc2cccnc2)cc(OC)c1O -21%
CCN=C1SC(CC(=O)Nc2ccc(C)cc2)C(=O)N1CC (centres undefined) -1.27%
CCOC(=O)C1=C(C)Nc2sc(C(=O)c3ccc(Br)cc3)c(N)c2C1c1ccc(C(=O)OC)cc1 (centres undefined) 3.24%
Cc1ccc(S(=O)(=O)N2CC[C@H]3[C@@H](C2)C(=O)C[C@@H](c2ccccc2)N3S(=O)(=O)c2ccc(C)cc2)cc1 -5.58%
O=C(C[C@H]1C[C@H]2c3cc(NS(=O)(=O)c4ccc(F)cc4)ccc3O[C@H]2[C@H](CO)O1)NCc1cc(F)ccc1F -5.98%
COc1ccc(CCNC(=O)Nc2ccc3c(c2)c(=O)n(C)n3C)cc1OC -18.9%
O=C(CCc1ccc(O)cc1)NN=Cc1cc(Br)ccc1O -9.45%
COc1ccc(CNC(=O)COC(=O)C(CCSC)N2C(=O)c3ccccc3C2=O)cc1 (centres undefined) -13.1%
CC(C)c1cc(C(=O)N(C)C2CCCN(Cc3ccccc3F)C2)n(C)n1 (centres undefined) -5.2%
COc1ccccc1-c1cc(NC(C)=O)c2ncc(-c3ccc(F)cc3)n2c1 -2.69%
CCCOc1ccc(F)cc1-c1cc(C(=O)Nc2ccc(F)c(Cl)c2)[nH]n1 0.655%
COc1ccc(OC)c(NC(=O)c2cc(-c3cc(F)ccc3OCC3CCCO3)n[nH]2)c1 (centres undefined) 1.76%
CCCCn1nnnc1C(c1cc2ccccc2o1)N(C)Cc1ccc(Cl)c(Cl)c1 (centres undefined) 5.97%
COc1cccc(NC(=O)Nc2ccc(F)cc2)c1 -6.36%

Potency, active:
COc1ccc(-c2[nH]ncc2/C=N/NC(=O)c2cc(Br)ccc2O)c(OC)c1 26.7 µM
Cc1ccc(S(=O)(=O)N2[C@@H](c3cccc(Cl)c3)C(C(=O)O)=CC[C@H]2c2ccc(Cl)c(Cl)c2)cc1 21.2 µM
O=C(C[n+]1ccccc1)N/N=C/c1ccc(O)cc1 26.7 µM
COc1cc(NC(=S)N2CCCC(C)C2)c(OC)cc1Cl (centres undefined) 18.9 µM
CC(=O)NS(=O)(=O)c1ccc(NC(=O)/C=C/c2ccccc2Cl)cc1 29.9 µM
CCOC(=O)C1(CCOC)CCN(Cc2cc3ccccc3s2)CC1 10.6 µM
O=C(COc1ccccc1F)Nc1nc(-c2ccccn2)cs1 11.9 µM
O=C(CCc1ccccc1)Nc1nn[nH]n1 26.7 µM
Fc1ccc(COc2cccc(-c3n[nH]c(=S)o3)c2)cc1 6.7 µM
O=C(CSc1cccc2cccnc12)N/N=C/c1cccnc1 7.52 µM
CCc1nnc(NC(=O)C2CC(=O)N(c3ccc4c(c3)OCCO4)C2)s1 (centres undefined) 13.4 µM
Cc1nc([N+](=O)[O-])nn1C12CC3CC(CC(Br)(C3)C1)C2 4.74 µM
